Screening results from PubChem.
Most compounds without a hit are left out; they make up all but 4.2% or so of the library.
D1 agonist – agonists of human D1 dopamine receptor; HEK293 T-REx D1 cells, calcium flux, agonist mode; activation, % at 2 µM; 360,000 tested, 1% active; in the data active = activation above about 30%
Target sequence (P21728 whole entry, looked up): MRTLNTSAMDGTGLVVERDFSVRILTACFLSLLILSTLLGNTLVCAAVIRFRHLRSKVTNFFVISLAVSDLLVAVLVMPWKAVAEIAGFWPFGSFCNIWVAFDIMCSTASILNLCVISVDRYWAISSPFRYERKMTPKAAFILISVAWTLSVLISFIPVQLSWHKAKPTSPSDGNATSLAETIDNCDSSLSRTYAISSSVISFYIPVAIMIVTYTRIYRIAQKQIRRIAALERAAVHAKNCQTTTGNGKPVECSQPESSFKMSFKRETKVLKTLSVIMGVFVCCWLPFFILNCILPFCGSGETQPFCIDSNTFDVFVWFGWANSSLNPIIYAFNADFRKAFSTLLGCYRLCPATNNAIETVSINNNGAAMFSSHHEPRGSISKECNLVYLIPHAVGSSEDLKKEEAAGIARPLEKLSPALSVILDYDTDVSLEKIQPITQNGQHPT
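Inducible HEK293 T-REx D1 cells, force-coupled to calcium signalling, were plated at 4000 cells/well with tetracycline and held overnight at 30 C. After no-wash calcium dye loading, compound-evoked calcium rise over 180 s flagged agonists.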
D1 potentiator – human D1 dopamine receptor positive modulation; 360,000 tested, 0.036% active; potentiation, % at 10 µM; HEK293 TREx D1 cells, calcium flux, dopamine EC20 potentiation; P21728; AID 504651; in the data active = potentiation above about 30%
TRPV1 PAM – enhances activation of the human vanilloid receptor TRPV1. Q8NER1. TRPV1-expressing cells, Fluo-8 calcium influx, capsaicin EC20 potentiation. potentiation, % at 8.33 µM. 320,000 tested, 0.02% active; in the data active = potentiation above about 80%; inconclusive = between about 30% and that limit
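TRPV1-expressing cells were cultured overnight at 35.5C and loaded with Fluo-8 calcium dye for 40 to 90 min at room temperature. After a 10 s baseline, compound was added and calcium influx was read kinetically for 3 min (ex 480/em 520 nm).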
TRPV1 agonist – human TRPV1 agonism | Q8NER1 | TRPV1-expressing cells, Fluo-8 calcium influx, agonist mode | activation, % at 8.33 µM | 320,000 tested, 0.19% active | AID 540275; in the data active = activation above about 80%; inconclusive = between about 30% and that limit
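Cells expressing TRPV1 were dye-loaded with Fluo-8 and read kinetically: 10 s baseline, 3 min after compound (agonist portion), then 2 min after EC20 capsaicin (allosteric enhancer portion). Calcium-bound dye fluorescence at 480/520 nm.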
D1 antag – human D1 dopamine receptor antagonism. HEK293 TREx D1 cells, calcium flux, dopamine EC80; stronger effect = lower value. AID 504652. activity change, negative = inhibition, % at 10 µM. 360,000 tested, 3.2% active. P21728; in the data active = activity change below about -30%
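After overnight tetracycline induction at 30 C, force-coupled D1 HEK293 cells took up a no-wash calcium dye at room temperature. Compounds were added and monitored 180 s, and the response to EC80 dopamine was then recorded.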
Hits are given with their value; ! = not active in a repeat.

Cc1cccn2c(=O)cc(COc3cccc(NC(=O)c4cccc(Cl)c4)c3)nc12 was read as D1 agonist inactive, D1 potentiator inactive and D1 antag inactive.
For CC1=CC(c2ccccc2)n2nnnc2N1 (stereo not given) the results were D1 agonist inactive, D1 potentiator inactive, TRPV1 PAM inactive, TRPV1 agonist inactive and D1 antag -35.
`Cc1ccc(C)c(N2CCN(S(=O)(=O)c3ccc(-c4cc(C(F)(F)F)on4)s3)CC2)c1` gave D1 agonist inactive, D1 potentiator inactive and D1 antag inactive.
`CCCN1CCc2c(sc(NC(=S)NC(=O)c3ccccc3)c2C#N)C1` gave D1 agonist 45, D1 potentiator inactive, TRPV1 PAM inactive, TRPV1 agonist inactive and D1 antag inactive.
Screening O=C(N/N=C/c1ccco1)c1cc(-c2ccc(Cl)s2)[nH]n1 returned D1 agonist inactive, D1 potentiator inactive, TRPV1 PAM inactive, TRPV1 agonist inactive and D1 antag -43.
Screening O=C(Nc1ccc(Cl)cc1)c1csc(-c2ccccc2)n1 returned D1 agonist inactive, D1 potentiator inactive, TRPV1 PAM inactive, TRPV1 agonist 81 and D1 antag inactive.
c1ccc(-c2cc(CSc3nc4ccccc4[nH]3)on2)cc1 was read as D1 agonist inactive, D1 potentiator inactive, TRPV1 PAM inactive, TRPV1 agonist inactive and D1 antag -31.3.
Screening O=C(NNC(=O)c1ccc2c(=O)n3c(nc2c1)CCC3)c1cccc(Cl)c1 returned D1 agonist inactive, D1 potentiator inactive, TRPV1 PAM inactive, TRPV1 agonist inactive and D1 antag -32.
O=C(NCCCSc1ccccc1)c1cnc(Cl)c(Cl)c1 was read as D1 agonist inactive, D1 potentiator inactive, TRPV1 PAM inactive, TRPV1 agonist inactive and D1 antag -30.
CC(=Nc1ccccc1O)c1sc2ccccc2c1O was read as D1 agonist 48, D1 potentiator inactive, TRPV1 PAM inactive, TRPV1 agonist inactive and D1 antag inactive.
For Cc1ccccc1CSCC(=O)NC1CCCC1 the results were D1 agonist inactive, D1 potentiator inactive, TRPV1 PAM inactive, TRPV1 agonist inactive and D1 antag -45.1.
For COc1ccc(-c2nnc(SCc3cc(=O)c4cc(C)cc(C)c4[nH]3)n2C)cc1 the results were D1 agonist inactive, D1 potentiator inactive and D1 antag inactive.
Screening CCCNC(=O)Nc1nc2ccccc2s1 returned D1 agonist inactive, D1 potentiator inactive, TRPV1 PAM inactive, TRPV1 agonist inconclusive and D1 antag -72.
`Cc1cccc(Cn2c(=O)n(CCc3ccccc3)c(=O)c3sc4ccccc4c32)c1` gave D1 agonist inactive, D1 potentiator inactive and D1 antag inactive.
For CC(C)c1ccc(NC(c2nnc(-c3ccccc3)o2)c2ccc(F)cc2Cl)cc1 (stereo not given) the results were D1 agonist inactive, D1 potentiator inactive and D1 antag inactive.
Screening C#CCOCCOCCOCCNc1nc(N2CCN(C(=O)CCCCCCCCCCNC(=O)Cn3cc(C[C@@H](C)O)nn3)CC2)nc(N2CCN(C(=O)CCCCCCCCCCNC(=O)[C@H](CCCCN)n3cc(CCCC(=O)O)nn3)CC2)n1 returned D1 agonist inactive, D1 potentiator inactive, TRPV1 PAM inactive, TRPV1 agonist inactive and D1 antag inactive.
COc1ccc(-c2cc3ccc(O)c(CN4CCN(C)CC4)c3oc2=O)cc1OC was read as D1 agonist inactive, D1 potentiator inactive and D1 antag inactive.
FC(F)(F)c1cc(N2CCNCC2)c2ccccc2n1 was read as D1 agonist inactive, D1 potentiator inactive, TRPV1 PAM inactive, TRPV1 agonist inactive and D1 antag inactive.
Screening Cc1ccc(S(=O)(=O)N2CCCCC2)cc1NC(=O)CSc1nnnn1C returned D1 agonist inactive, D1 potentiator inactive, TRPV1 PAM inactive, TRPV1 agonist inactive and D1 antag inactive.
Screening O=C(Cc1ccccc1)Nc1ccc(C(=O)Nc2ccc(O)cc2)cc1 returned D1 agonist 33, D1 potentiator inactive, TRPV1 PAM inactive, TRPV1 agonist inactive and D1 antag inactive.
Screening O=C(c1ccccc1)C(c1ccccc1)c1ccccc1 returned D1 agonist inactive, D1 potentiator inactive, TRPV1 PAM inactive, TRPV1 agonist inactive and D1 antag inactive.
CN1C(=O)c2ccccc2Sc2ccc(NC(=O)N3CCN(c4cccc(Cl)c4)CC3)cc21 was read as D1 agonist inactive, D1 potentiator inactive and D1 antag inactive.
For CC1CCN(C(=O)Cn2c(=O)n(Cc3ccc4c(c3)OCO4)c(=O)c3ccccc32)CC1 the results were D1 agonist inactive, D1 potentiator inactive, TRPV1 PAM inactive, TRPV1 agonist inactive and D1 antag inactive.
For Cc1cc(NC(=S)N(CCN2CCCCC2)Cc2ccco2)ccc1Cl the results were D1 agonist inactive, D1 potentiator inactive, TRPV1 PAM inactive, TRPV1 agonist inactive and D1 antag -38.
`O=C(Nc1ccccc1N1CCN(C(=O)c2ccccc2)CC1)c1ccccc1Cl` gave D1 agonist inactive, D1 potentiator inactive, TRPV1 PAM inconclusive, TRPV1 agonist inactive and D1 antag -44.9.
For COCCCN(C(=O)c1ccco1)c1nc(-c2cc(OC)ccc2OC)cs1 the results were D1 agonist inactive, D1 potentiator inactive and D1 antag -41.4.
O=C(CCn1c(=O)c2cccn2c2ccc(F)cc21)NCc1ccccc1F was read as D1 agonist inactive, D1 potentiator inactive and D1 antag -69.3.
`CCCN1C(=O)/C(=C/c2c(NCCCOCC)nc3c(C)cccn3c2=O)SC1=S` gave D1 agonist inactive, D1 potentiator inactive, TRPV1 PAM inactive, TRPV1 agonist inactive and D1 antag inactive.
Screening CC(NC(=O)c1ccc2nc(CCc3ccccc3)oc2c1)c1ccccc1 (stereo not given) returned D1 agonist inactive, D1 potentiator inactive and D1 antag inactive.
Screening Cc1cccc(CNC(=O)CCn2c(=O)c3cccn3c3ccc(F)cc32)c1 returned D1 agonist inactive, D1 potentiator inactive and D1 antag inactive.
CCc1cccc(NC(=O)Nc2ccc3c(c2)N(C)C(=O)c2ccccc2S3)c1 was read as D1 agonist inactive, D1 potentiator inactive and D1 antag -38.9.
`O=C(c1ccccc1-c1nc(-c2ccc(Cl)cc2)no1)N1CCCC1` gave D1 agonist inactive, D1 potentiator inactive, TRPV1 PAM inactive, TRPV1 agonist inactive and D1 antag -35.
Cc1ccc(-c2onc(C)c2C)cc1S(=O)(=O)N1CCc2ccccc21 was read as D1 agonist inactive, D1 potentiator inactive and D1 antag inactive.
`O=C(COC(=O)CSc1ccc(F)cc1)NCC1CCCCC1` gave D1 agonist inactive, D1 potentiator inactive, TRPV1 PAM inactive, TRPV1 agonist inactive and D1 antag -37.3.
COc1ccc(-c2noc(C3CCCN(C(=O)c4ccccc4)C3)n2)cc1 (stereo not given) was read as D1 agonist inactive, D1 potentiator inactive, TRPV1 PAM inactive, TRPV1 agonist inactive and D1 antag -39.1.
